Compounds without any hit were thinned out: in the full panel of roughly 83,000, 20% have a hit.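 Negative percent growth values reflect cell death: -40 means 40% of the cells present at the start died, and -100 means all died.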 Unmarked numbers belong to inactive results. Calls of active or inactive are those of the source. Rule for the calls: active = growth percent below 10; inactive = the rest.
Columns and labels:
Test in all cases: NCI-60 one-dose screen, 48 h (100 = growth as untreated, 0 = no growth, -100 = all killed)
Settings in all cases: 10 µM unless noted
BT-549 breast = tested on: BT-549 breast
MDA-MB-435 melanoma = tested on: MDA-MB-435 melanoma
SW-620 colon = tested on: SW-620 colon
MCF7 breast = tested on: MCF7 breast
HCT-116 colon = tested on: HCT-116 colon
HCC-2998 colon = tested on: HCC-2998 colon
KM12 colon = tested on: KM12 colon
T-47D breast = tested on: T-47D breast

Structure (SMILES)	growth (BT-549 breast)	growth (MDA-MB-435 melanoma)	growth (SW-620 colon)	growth (MCF7 breast)	growth (HCT-116 colon)	growth (HCC-2998 colon)	growth (KM12 colon)	growth (T-47D breast) [%]
CCCCCCCCCCCCOB(OCCCCCCCCCCCC)OCCCCCCCCCCCC	96.7%	114%	117%	97.5%	123%	91.6%		
CCOC(=O)c1ccccc1NC(c1ccccc1)c1ccc2cccnc2c1O (configuration not stated)	17.9%	39.4%	37.5%	16.1%	27.3%	51.8%	29.8%	
COc1ccc(-c2cn[nH]c2-c2cc(OC)c3c(c2)OCCO3)cc1	53.3%		25.5%	19.6%	10.5%	25.3%	3.46% (active)	49.5
CC1=NN2C(=NC3=C(CCC/C3=C\c3ccc(Cl)cc3)C2c2ccc(Cl)cc2)S1 (configuration not stated)	97.9%	45.8%		24.2%	-37.2% (active)	80.6%	77.2%	89.1
CCCCCCCCCCn1cc[n+](C)c1		7.98% (active)	44.1%	3.94% (active)	17.6%	31.1%	14%	24.6
COc1cc(-c2n[nH]nc2-c2ccc3c(c2)OCCO3)cc(OC)c1OC	12%	-11.4% (active)		9.04% (active)	8.07% (active)	10.1%	9.43% (active)	40.5
Cc1ccc2c(c1)ncn2-c1ncnc2c1CC(C)c1ccccc1N2C (configuration not stated)	-6.44% (active)	11.8%		12.9%	10.1%	26.8%	10.5%	24.4
CCCCCCCCCCCCCCCCCCOc1cccc(CCOP(=O)(O)OCC[N+](C)(C)C)c1	92.5%	93.6%	94.3%	88.8%	70%	82.5%	50.1%	
O=C(CC(O)c1ccncc1)c1ccccc1 (configuration not stated)	-63.7% (active)	105%	109%	-24.2% (active)	15.5%	19.2%	38.2%	
CCN1C(=O)N(CC)C2C1NN=c1s/c(=C3\C(=O)N(C4CCCC4)c4ccccc43)c(=O)n12 (configuration not stated)	20%	-42.8% (active)	28.5%	21.4%	0.802% (active)	-16.7% (active)	10.9%	
O=C(Nc1ccccc1)OCC1OCOC(COC(=O)Nc2ccccc2)C1OC(=O)Nc1ccccc1 (configuration not stated)	93.5%	11.2%	8.17% (active)	16.5%	-51.6% (active)	36.9%	51.2%	
Cc1oc2nc[nH]c(=O)c2c1C(=O)/C=C/c1ccc(Cl)cc1	20.2%	6.74% (active)	8.49% (active)	15.4%	13.7%	83.1%	13.6%	
Nc1c(C(=O)Nc2cccc(Cl)c2Cl)sc2nc3c(cc12)C(=O)CCC3	95.3%	20.6%	64%	86.7%	93%	77.8%	67.5%	
CCN1C(=O)N(CC)C2Nn3c(s/c(=C4\C(=O)N(C5CCCC5)c5ccccc54)c3=O)=NC21 (configuration not stated)	79.3%	-15.9% (active)	53.9%	45.7%	19.8%	91.8%	23.8%	
COc1cccc(NC(=O)Cn2cc3c(=O)oc4ccccc4c3n2)c1	94.5%	88.1%		88.1%	99.5%	110%	100%	
CCCCCC/C=C\CCCCCCCCOc1ccc(CCOP(=O)(O)OCC[N+](C)(C)C)cc1	91.2%	100%	93.2%	79.2%	50.2%	89.2%	59.3%	
CC[C@H](C)[C@@H]1NC(=O)[C@H]([C@@H](C)O)NC(=O)C(Cc2ccccc2)NC(=O)[C@@H]2CCCN2C(=O)C(C(C)C)NC(=O)C(Cc2ccccc2)NC(=O)CNC(=O)[C@@H]2CCCN2C1=O (some centres not stated)		74%	68.3%	67.4%	18.8%	88.2%	59.2%	
COc1cccc2cc(-c3cc4ccccc4[nH]3)/c(=N/C(=S)Nc3ccccc3)oc12	95.2%	87.9%	74.1%	79.5%	59.6%	82.6%	88.3%	
COc1cc(CCn2nnc3c(NCCCCO)ncnc32)cc(OC)c1		97.9%	97.9%	99.6%	97.7%	102%	103%	
Cc1ccc(S(=O)(=O)OC2COCOC2C(OS(=O)(=O)c2ccc(C)cc2)C2OCOCC2OS(=O)(=O)c2ccc(C)cc2)cc1 (configuration not stated)	98.2%	108%	108%	103%	105%	113%	107%	
COc1cc2oc(-c3cccc(NC(=O)Nc4ccc5c(c4)OCO5)c3)cc(=O)c2c(OC)c1OC	59.8%	68.7%	57.3%	65.1%	50.2%	59.2%	48.5%	
CCCCCCCC/C=C\CCCCCCCCOc1ccccc1CCOP(=O)(O)OCC[N+](C)(C)C	88.3%	92.7%	67.8%	74.2%	27.2%	74.3%	21.8%	
c1ccc2nc(-c3ccc4ccccc4n3)ccc2c1	93.7%	91.9%		61.8%	88.7%	101%	90.4%	
C#CCN1C(=O)/C(=c2\sc3n(c2=O)C2C(NN=3)N(CC)C(=O)N2CC)c2ccccc21 (configuration not stated)	39.7%	-63.2% (active)	24.3%	23.3%	4.43% (active)	-1.47% (active)	14.1%	
COc1cccc(-n2cc(-c3nc(Cl)c4ccccc4n3)nn2)c1	96.1%	97.3%	110%	92.6%	89.5%	105%	106%	
CCN1C(=O)N(CC)C2Nn3c(s/c(=C\c4cccc(F)c4)c3=O)=NC21 (configuration not stated)	80.4%	5.47% (active)	57.4%	54.7%	45.4%	98.7%	49.1%	

Source: PubChem BioAssay (NCI)
